Sm TGR inh – S. mansoni TGR enzyme inhibition; Q962Y6; purified TGR, DTNB reduction, TNB absorbance 405 nm; Potency, µM (top dose mostly 114 µM), without a hit: top-dose activity change, negative = inhibition, usual class: inhibitors; 360,000 compounds, 3% hits; AID 485364; further: potency means the concentration at half of the fitted maximal effect; on the % scale 0 is the no-effect control and ±100 the full control effect; nearly all actives have a fitted effect of over 60% in size
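Kinetic colorimetric format: TGR-catalysed, NADPH-driven DTNB reduction monitored via TNB absorbance. Enzyme dispensed at 20 nM; compound exposure 15 min at room temperature before reaction start.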
CHX counter – counter-screen for Shiga toxin inhibitors: cycloheximide protein synthesis inhibition. cell reporter, cycloheximide protein synthesis inhibition counterscreen. AID 2314. 300,000 compounds, 12% hits. max response, %; in the data active means max response mostly above about 13%, no sharp cut-off; inactive means mostly below about 14%; further: read at 38.3 µM for the half of the compounds with a filed dose; 0% is about no effect
NS1 inh – inhibitors of influenza NS1 protein function | Potency, µM (highest dose often 46.1 µM), for the others: top-dose activity, positive = more growth | 270,000 compounds, 0.4% hits; calls by dose curve; further: potency means the concentration at half of the fitted maximal effect; actives are rising curves; nearly all actives have a fitted effect of over 50% in size
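Recovery from NS1-induced slow growth read by OD600 in budding yeast switched to galactose assay medium (pH 6.0, -URA) at 1:100 dilution. Compound 23 nl per well; the matching strain lacking NS1 serves as control.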
Pf growth 48h – P. falciparum growth inhibition at 48 hours (one generation). P. falciparum luciferase growth in erythrocytes, 48 h. 310,000 compounds, 5.9% hits. Potency, µM (series often up to 28.7 µM), inactives show at the top dose activity change, negative = inhibition, usual class: inhibitors; further: potency means the concentration at half of the fitted maximal effect; on the % scale 0 is the no-effect control and ±100 the full control effect
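Erythrocytes infected with P. falciparum carrying an integrated firefly luciferase reporter (2% hematocrit, 0.1% parasitemia final) were exposed to compounds in RPMI 1640 with 0.5% Albumax at 37 C, 5% CO2. Growth inhibition was scored as reduced luminescence.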
Pf growth 96h – P. falciparum growth inhibition at 96 hours; 320,000 compounds, 6.9% hits; Potency, µM (titrated, usually from 28.7 µM), for inactives: top-dose activity change, negative = inhibition, most hits filed as inhibitors; P. falciparum luciferase reporter growth, 96 h; AID 504834; further: potency means the concentration at half of the fitted maximal effect; on the % scale 0 is the no-effect control and ±100 the full control effect
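Plates of compound plus infected erythrocytes (2% hematocrit, 0.05% parasitemia final) incubate 96 hours, 37 C, 5% CO2. Detection reagent added; reduced luminescence from the parasites' luciferase reporter flags inhibition.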
Shiga toxin inh – Shiga toxin inhibition; 290,000 compounds, 9.2% hits; inhibition, % at 38.7 µM; Vero cells, Shiga toxin protein synthesis inhibition reporter; in the data active means inhibition mostly above about 28%, no sharp cut-off; inactive means mostly below about 43%; further: 0% is about no effect
Active calls of the source: *; ? = inconclusive; . = not tested or not shown; [ ] = remark or other dose. Hits are enriched below; roughly 21% of the tested compounds scored in any of these assays. Unless noted, the call rests on the fitted dose curve; in most records, active means well fitted curve in the direction sought with a large enough effect; inconclusive means small, poorly fitted or top-dose-only effect, or another doubt; inactive means no such curve, though single readings can be large; an effect the other way counts as inactive or inconclusive.

SMILES	Sm TGR inh	CHX counter	NS1 inh	Pf growth 48h	Pf growth 96h	Shiga toxin inh
CCOC(=O)c1[nH]c2c(c1Cc1ccccc1OC)C(=O)CC(c1ccccc1)C2 (centres undefined)	-0.4%	.	.	.	.	.
CCCCOc1ccc(/C(O)=C2/C(=O)C(=O)N(Cc3cccnc3)C2c2ccncc2)c(C)c1 (centres undefined)	-28.8%	-1.2	-22.3%	-17.6%	14.6%	-4.0
c1ccc(-c2noc(C34CC5CC(CC(C5)C3)C4)n2)cc1	-9.0%	13.7*	-3.8%	23.4%	.	19.1
CCCCCCC1(C)NC(c2ccc3c(c2)OCO3)=CC(c2cc(Br)ccc2O)N1 (centres undefined)	.	31.8	.	.	.	40.9
c1nc(Nc2ccc(N3CCOCC3)cc2)c2ccsc2n1	-12.3%	50.4*	3.6%	87.6%	133.7%	69.3*
C=CCn1c(SC(F)F)nc2scc(-c3ccco3)c2c1=O	50.1µM*	-0.5	-25.2%	1.8%	4.5%	-3.5
CCCCC[C@H]1CN(C2CCCCC2)C(=O)[C@@H]1CC(=O)NCc1ccccc1	-35.6%	-2.6	-49.5%	26.8%	-10.9%	-4.0
CC(=O)c1ccc(N(CC(=O)NCc2ccc3c(c2)OCO3)C(=O)c2csnn2)cc1	6.4%	-3.5	3.3%	?	-4.6%	18.8
CC(OC(=O)c1ccc(NC(=O)CC#N)cc1)C(=O)NCCC1=CCCCC1 (centres undefined)	2.7%	.	.	9.28µM*	10.4µM*	.
Cc1csc(N(C(=O)c2cccc(S(=O)(=O)N(C)C)c2)c2ccccc2)n1	-11.8%	3.2	-12.9%	-16.8%	8.28µM*	6.4
COc1ccc(NC(=O)C2CCC(CNc3c(N4CCC(C)CC4)c(=O)c3=O)CC2)cc1OC (centres undefined)	-1.5%	-4.0	1.6%	.	-38.6%	-16.2
O=C(NC1CCCCC1)c1ccc(CS(=O)(=O)Cc2ccccc2F)o1	?	20.2*	?	16.1%	?	67.9*
CCOC(=O)c1csc(N/N=C2\CCCc3ccccc32)n1	2.5%	11.6*	8.5%	.	?	33.2*
O=C(O)[C@H](Cc1ccccc1)N1C(=O)c2c(Cl)c(Cl)c(Cl)c(Cl)c2C1=O	-19.3%	1.7	12.5%	42.1%	15.1%	-8.7
CCCCCCSc1ccc([C@H]2N[C@@](Cc3ccccc3)(C(=O)OC)[C@H]3C(=O)N(C)C(=O)[C@@H]23)cc1OC	-6.7%	.	.	3.29µM*	2.33µM*	.
CC(C)(C)c1ccc(Cn2c(=N)n(CC(O)c3ccco3)c3ccccc32)cc1 (centres undefined)	.	-8.4	2.0%	2.33µM*	11.7µM*	-22.0
CCN(CC)S(=O)(=O)c1cccc(N=Nc2sc(N)nc2C)c1	-22.5%	-4.3	5.3%	-10.0%[0.00184 µM]	11.7µM*	-7.5
COc1ccc(OC)c(NC(=O)CC2Oc3ccccc3NC2=O)c1 (centres undefined)	9.1%	14.2*	5.7%	38.3%	0.6%	27.5
COc1ccc2[nH]c3c(Cl)ncnc3c2c1	-13.7%	0.7	-12.0%	6.0%	?	-14.4
Fc1ccc(CSc2ccc3nnc(-c4ccccn4)n3n2)cc1	4.4%	-3.3	.	3.7µM*	3.29µM*	-6.3
Cc1cc(NC(=O)c2cc(C(C)C)on2)no1	4.0%	48.1*	-48.4%	197.8%	?	67.4*
O=C(O)CC(NC(=O)CCC1CCCCC1)c1cc([N+](=O)[O-])ccc1Cl (centres undefined)	-5.1%	0.4	.	12.9%	?	-7.2
O=S1(=O)N=C(Nc2ccc(N3CCOCC3)c(Cl)c2)c2ccccc21	20.0%	48.0*	.	59.0%	-4.1%	85.3*
CCc1ccc(OCc2cccc(C(=O)N/N=C\c3cnn(C)c3C)c2)cc1	0.5%	14.6	10.6%	22.0%	6.9%	53.0*
Cc1ccc(S(=O)(=O)N(C)C)cc1NC(=S)Nc1cccc2ccccc12	15.8µM*	-2.0	24.5%	?	-2.1%	13.3
SMILES	Sm TGR inh	CHX counter	NS1 inh	Pf growth 48h	Pf growth 96h	Shiga toxin inh
CC(C(=O)Nc1ccc(S(=O)(=O)N2CCCC2)cc1)N1CCc2ccccc2C1 (centres undefined)	-1.8%	.	.	11.7µM*	?	.
Cc1ccc(S(=O)(=O)n2nc(-c3ccco3)nc2SCc2ccccc2)cc1	0.0%	34.0*	-33.0%	42.9%	9.2%	85.7*
Cc1c2cnn(CC(=O)O)c(=O)c2c(C)n1Cc1ccccc1	-1.5%	-8.3	1.9%	.	-88.8%	-12.6
CCN(CC)C(=O)C1CC(=O)N(c2ccc(OC)cc2)C1c1ccc(OC)cc1 (centres undefined)	-14.6%	8.6	-1.4%	?	.	-3.9
CCCC(=O)c1cc(F)c(N2CCOCC2)cc1C	4.9%	13.1	-10.1%	18.0%	1.31µM*	15.9
COc1ccc(OC)c(COC(=O)c2cc([N+](=O)[O-])ccc2N2CCOCC2)c1	7.1%	.	.	4.65µM*	2.94µM*	.
C/C(=N\NC(=O)CN1CCCCC1)c1ccccc1O	15.2%	23.2*	2.4%	?	31.7%	39.4*
COc1ccc(N(C(=O)c2ccc(Cl)cc2)S(=O)(=O)c2ccc(C)cc2)cc1	-3.4%	.	.	.	.	.
Cc1cc(C)n2cc(CSc3nc4ccccc4s3)nc2n1	2.8%	35.7*	-3.6%	108.2%	-25.5%	39.5*
COc1ccc(CCNC(=O)CCc2c(C)nc3cc(-c4ccccc4OC)nn3c2C)c(OC)c1	6.5%	.	.	.	.	.
CCc1ccc(S(=O)(=O)Nc2ccc(-c3nc4cccnc4s3)cc2)s1	-2.6%	35.7*	1.1%	94.8%	149.2%	59.9*
CCN(CC)S(=O)(=O)c1ccc(NC(=O)Cc2cccs2)cc1	-17.3%	3.5	.	-9.2%	9.6%	17.8
COc1ccc(CN(Cc2cc3cc(C)ccc3[nH]c2=O)C(=O)N(C)C)cc1	-1.4%	-10.0	7.0%	?	?	-23.8
CCOC(=O)N1CCN(C(=O)c2cn(C)c(=O)c3c2c2ccccc2n3C)CC1	0.0%	-1.1	-9.2%	?	.	13.2
N#CCc1nc(CSc2nc3ccccc3s2)cs1	48.8%	58.3*	17.6%	47.0%	?	87.2*
COc1ccc(NC(=O)CCN2CCN(Cc3ccccc3)CC2)c(OC)c1	0.1%	0.5	-0.1%	?	48.0%	.
CC1CCCN(CCOc2cccc(Oc3ccccc3)c2)C1 (centres undefined)	-4.6%	-4.1	-38.4%	?	3.8%	.
Cc1cc(C)cc(OCC(=O)Nc2nonc2NC(=O)COc2cc(C)cc(C)c2)c1	-13.2%	1.6	-0.8%	?	-19.7%	-7.5
Clc1ccc(-n2ncc3c(NCCN4CCOCC4)ncnc32)cc1	-20.7%	43.3*	-6.0%[9.22 µM]	238.5%	0.3%	121.0*
O=C(O)c1cc2cccc(S(=O)(=O)N3CCCCC3)c2cc1O	0.1%	-4.4	-5.0%	0.0%	19.7%	-6.9
COCCCNc1oc(-c2ccc(COc3ccccc3C)o2)nc1C#N	-8.1%	.	.	.	.	.
CO/N=C/CC(=O)c1cnc(-c2ccc(Cl)cc2)s1	1.1%	21.9*	.	?	-1.9%	72.9*
O=C(Nc1ccc2c(c1)OCCO2)NC12CC3CC(CC(C3)C1)C2	-6.2%	49.2*	-36.0%	128.9%	25.3%	107.9*
CC(C)(C)Cc1nnc(NC(=O)CCC2CCCCC2)s1	3.6%	-0.7	-1.5%	11.9%	2.0%	-11.2
C=C(C)COc1ccc(-c2n[nH]c(C)c2-c2ccc(Br)cc2)c(O)c1	7.6%	-2.4	-75.6%	?	?	-4.0
